The values below come from PubChem BioAssay (NCATS).

Records with an inconclusive call do not appear. Values without a mark were called inactive. Calls of active or inactive are those of the source. The call rests on the fitted dose curve; in most records, active means well fitted curve in the direction sought with a large enough effect; inconclusive means small, poorly fitted or top-dose-only effect, or another doubt; inactive means no such curve, though single readings can be large; an effect the other way counts as inactive or inconclusive.

Assay [1] can be described thus: Primary qHTS for inhibitors of nuclear receptor binding SET domain protein 2 (NSD2) in an isogenic RCH-ACV NSD2 p.E1099K mutant (9B) (AID 1645876). Further: potency means the concentration at half of the fitted maximal effect.
Assay [2] is described as follows: Primary qHTS for inhibitors of nuclear receptor binding SET domain protein 2 (NSD2) in an RCH-ACV wild type WT cells (2C) (AID 1645877).
Further: nearly all actives have a fitted effect of over 70% in size.
On the % scale 0 is the no-effect control and ±100 the full control effect.

As to `C[C@@]12C[C@]3(O)O[C@H](O1)[C@]1(COC(=O)c4ccccc4)[C@H]3C[C@@]12O[C@@H]1O[C@H](COC(=O)c2ccccc2)[C@@H](O)[C@H](O)[C@H]1O`, the Potency entry in assay [1] and in assay [2] was “inactive” throughout.

In the case of `C[C@@H]1O[C@@H](O[C@H]2[C@H](O)[C@@H](O)[C@H](OC[C@H]3O[C@@H](OC(=O)[C@]45CCC(C)(C)C[C@H]4C4=CCC6[C@@]7(C)C[C@H](O)[C@H](O[C@@H]8O[C@H](CO)[C@@H](O)[C@H](O)[C@H]8O)[C@@](C)(C(=O)O)C7CC[C@@]6(C)[C@]4(C)CC5)[C@H](O[C@@H]4O[C@H](CO)[C@@H](O)[C@H](O)[C@H]4O)[C@@H](O)[C@@H]3O)O[C@@H]2CO)[C@H](O)[C@H](O)[C@H]1O` (stereo partly drawn), the activity change, negative = viability loss in assay [1] was -12.2% [at 9.23 µM]. Besides, in assay [2], the activity change, negative = cell killing was -0.13% [at 9.23 µM].

In the case of `CC(NC(=O)CC(=O)O)c1nc2ccccc2c(=O)[nH]1` (stereo not drawn), the Potency entry in assay [1] and in assay [2] was “inactive” throughout.

Turning to `N#Cc1ccnc(N2C(=O)CC[C@H]2C(=O)N(c2cncc(F)c2)[C@H](C(=O)NC2CC(F)(F)C2)c2ccccc2Cl)c1`, the Potency result in assay [1] and in assay [2] was “inactive” throughout.

As for `CCNC(=O)CCC/C=C\C[C@@H]1[C@@H](/C=C/C(O)CCc2ccccc2)[C@@H](O)C[C@@H]1O` (stereo partly drawn), the Potency entry in assay [1] and in assay [2] was “inactive” in each case.

`C=C[C@](C)(CC/C=C(\C)C(=O)O)O[C@@H]1OC[C@H](O)[C@H](O)[C@H]1O`: the Potency entry in assay [1] and in assay [2] was “inactive” each time.

For `C=CC1(C)C=C2C(O)CC3C(C)(C(=O)O)CCCC3(C)C2CC1` (stereo not drawn), the Potency result in assay [1] and in assay [2] was “inactive” in each case.

In the case of `CCC[C@@H]1C[C@@H](C(=O)N[C@@H]([C@H]2O[C@H](SC)[C@H](OP(=O)(O)O)[C@@H](O)[C@H]2O)[C@H](C)Cl)N(C)C1`, the Potency entry in assay [1] and in assay [2] was “inactive” each time.

In the case of `COc1cc(/C=C/C(=O)OC(C)(C)C(OC2OC(CO)C(O)C(O)C2O)C(=O)OCc2ccc(OC3OC(CO)C(O)C(O)C3O)cc2)ccc1O` (stereo not drawn), the Potency entry in assay [1] and in assay [2] was “inactive” throughout.

Take `CC1(CO)CC2C(O)C(=O)C3(CO)CC3(C)C2C1` (stereo not drawn): the Potency result in assay [1] and in assay [2] was “inactive” throughout.

Take `C/C=C(\C)C(=O)O[C@H]1[C@H](O)[C@]2(COC(C)=O)[C@H](O)C[C@]3(C)C(=CCC4[C@@]5(C)CC[C@H](O[C@@H]6O[C@H](C(=O)O)[C@@H](O[C@@H]7O[C@H](CO)[C@@H](O)[C@H](O)[C@H]7O)[C@H](O)[C@H]6O[C@@H]6O[C@H](CO)[C@@H](O)[C@H](O)[C@H]6O)[C@](C)(CO)C5CC[C@]43C)[C@@H]2CC1(C)C` (stereo partly drawn): the activity change, negative = viability loss in assay [1] is 0.0444% [at 9.23 µM]. The activity change, negative = cell killing in assay [2] was -12.8% [at 9.23 µM].

Consider `COC(=O)C1=CO[C@@H](O[C@@H]2O[C@H](CO)[C@@H](O)[C@H](O)[C@H]2O)[C@@H]2[C@@H](C(=O)OC)[C@@H](O)C(O)[C@H]12` (stereo partly drawn), for which the Potency result in assay [1] and in assay [2] was “inactive” each time.

With `COc1c(C)c(OCC=C(C)C)cc2c1C(=O)NC2=O`, the Potency entry in assay [1] and in assay [2] was “inactive” each time.

For `COc1cc(C2Oc3c(OC)cc(/C=C/C(=O)OC[C@H]4O[C@@H](OC(C)(C)C(=O)O)[C@H](O)[C@@H](O)[C@@H]4O)cc3C2CO)ccc1O` (stereo partly drawn), the Potency entry in assay [1] and in assay [2] was “inactive” throughout.

As for `C/C(=C/CO)CC[C@@H]1[C@@]2(C)CCC[C@](C)(C(=O)O)C2CC[C@@]1(C)O` (stereo partly drawn), the Potency entry in assay [1] and in assay [2] was “inactive” in each case.

In the case of `CC[C@H]1OC(=O)[C@H](C)[C@@H](O[C@H]2C[C@@](C)(OC)[C@@H](O)[C@H](C)O2)[C@H](C)[C@@H](O[C@@H]2O[C@H](C)C[C@H](N(C)C)[C@H]2O)[C@@](C)(O)C[C@@H](C)[C@@H]2N[C@@H](COCCOC)OC([C@H]2C)[C@]1(C)O`, the Potency result in assay [1] and in assay [2] was “inactive” throughout.

For `CC1=CC(=O)C[C@H]2[C@@H]1CC[C@@H](C)[C@]21CO[C@H](c2ccoc2)C1=O`, the Potency entry in assay [1] and in assay [2] was “inactive” in each case.

Consider `COc1cc(C2Oc3c(OC)cc(CCCO[C@@H]4O[C@H](CO)[C@@H](O)[C@H](O)[C@H]4O)cc3C2CO)ccc1O` (stereo partly drawn), for which the Potency result in assay [1] and in assay [2] was “inactive” each time.

Turning to `CC(=O)[C@@H]1CC[C@]2(C(=O)O)CC[C@]3(C)C(CCC4[C@@]5(C)CC[C@H](O)C(C)(C)C5CC[C@]43C)C12` (stereo partly drawn), in assay [1], the Potency was 7.96 µM (active). Also, in assay [2], the Potency result is “inactive”.

Turning to `COc1cc(C(=O)OC[C@H]2O[C@H](O[C@@]3(CO)O[C@@H](CO)[C@H](O)[C@H]3O)[C@H](O)[C@@H](O)[C@@H]2O)ccc1O`, the Potency entry in assay [1] and in assay [2] was “inactive” throughout.

Take `CC(=O)OC(CSC1CCC(=O)OC(C)CCC(=O)C1)C(=O)O` (stereo not drawn): the Potency entry in assay [1] and in assay [2] was “inactive” throughout.

Take `CC1=CC(=O)CC(C)(CO[C@@H]2O[C@H](CO)[C@@H](O)[C@H](O)[C@H]2O)C1(O)/C=C/C(C)=C/C(=O)O` (stereo partly drawn): the Potency entry in assay [1] and in assay [2] was “inactive” in each case.

As for `C[C@]1(O)CC[C@@H]2C(C(=O)O)=CO[C@@H](O[C@@H]3O[C@H](COC(=O)c4ccc(O)cc4)[C@@H](O)[C@H](O)[C@H]3O)[C@@H]21`, the Potency entry in assay [1] and in assay [2] was “inactive” throughout.

Regarding `CC(=O)OC[C@@]12[C@@H](OC(C)=O)C[C@@H](C)[C@](C)([C@@H]3C[C@H]4C=CO[C@H]4O3)[C@H]1CCC[C@]21CO1`, the Potency result in assay [1] and in assay [2] was “inactive” each time.
